In the supplement of paper PMC10849652:
The full data set covers some 7,900 targets. This sample favours those with a hit. About 0.6% of all pairs of compound and target were hits.

Tests used:
Assay in all cases: log2 fold change, soluble protein after heating vs DMSO (PISA); higher = thermal stabilisation; K562 cells, 10 uM, 30 min; active = over 0.2 and 3.5 SD of the protein, either way, in both replicates (recomputed)
[1] = compound: C1=CC=C(C=C1)[C@H](COC2=CC3=C(C=C2)NC(=O)N3)NC(=O)C4=CC=CN(C4=O)CC5=CC(=C(C=C5)F)F
Outline: (§1)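 Soluble protein was quantified by TMTpro 16plex LC-MS/MS after channel sums were equalised. It was obtained as the supernatant after 21,000xg for 90 min from pooled aliquots of K562 cells (2×10^6 cells/mL, 10 μM compound, 30 min) heated for 3 min across 48°C-58°C and extracted in PBS with 0.5% NP-40 at 4°C. Thermal stability values are relative to control samples and come from duplicates. They are given as log2 fold changes.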

[2] = compound: CC1=C(SC2=C1C(=N[C@H](C3=NN=C(N32)C)CC(=O)N)C4=CC=C(C=C4)Cl)C
Outline: as §1

[3] = compound: CC1=C2C(=CC=C1)N=C(N(C2=O)C3=CC=CC=C3C)CN4C=NC5=C(N=CN=C54)N
Outline: as §1

[4] = compound: Cc1sc2c(c1C)C(c1ccc(Cl)cc1)=N[C@@H](CC(=O)OC(C)(C)C)c1nnc(C)n1-2
Outline: as §1

[5] = compound: c1ccc([C@@H]2C[C@H]2NC2CCNCC2)cc1
Outline: as §1

Measured: log2 fold change

TRIM44 (UniProt Q96DX7)
inactive: [1] -0.027 | [2] 0.008 | [3] -0.002 | [4] -0.006 | [5] 0.012

XPO1 (UniProt O14980)
inactive: [1] -0.064 | [2] 0.053 | [3] 0.044 | [4] -0.011 | [5] -0.013

VPS52 (UniProt Q8N1B4)
inactive: [1] 0.068 | [2] 0.036 | [3] 0.137 | [4] -0.057 | [5] -0.028

WDR46 (UniProt O15213)
inactive: [1] 0.058 | [2] -0.35 | [3] -0.302 | [4] 0.246 | [5] -0.005

WAPL isoform 3 (UniProt Q7Z5K2)
UniProt Q7Z5K2, sequence (Q7Z5K2 whole entry, looked up): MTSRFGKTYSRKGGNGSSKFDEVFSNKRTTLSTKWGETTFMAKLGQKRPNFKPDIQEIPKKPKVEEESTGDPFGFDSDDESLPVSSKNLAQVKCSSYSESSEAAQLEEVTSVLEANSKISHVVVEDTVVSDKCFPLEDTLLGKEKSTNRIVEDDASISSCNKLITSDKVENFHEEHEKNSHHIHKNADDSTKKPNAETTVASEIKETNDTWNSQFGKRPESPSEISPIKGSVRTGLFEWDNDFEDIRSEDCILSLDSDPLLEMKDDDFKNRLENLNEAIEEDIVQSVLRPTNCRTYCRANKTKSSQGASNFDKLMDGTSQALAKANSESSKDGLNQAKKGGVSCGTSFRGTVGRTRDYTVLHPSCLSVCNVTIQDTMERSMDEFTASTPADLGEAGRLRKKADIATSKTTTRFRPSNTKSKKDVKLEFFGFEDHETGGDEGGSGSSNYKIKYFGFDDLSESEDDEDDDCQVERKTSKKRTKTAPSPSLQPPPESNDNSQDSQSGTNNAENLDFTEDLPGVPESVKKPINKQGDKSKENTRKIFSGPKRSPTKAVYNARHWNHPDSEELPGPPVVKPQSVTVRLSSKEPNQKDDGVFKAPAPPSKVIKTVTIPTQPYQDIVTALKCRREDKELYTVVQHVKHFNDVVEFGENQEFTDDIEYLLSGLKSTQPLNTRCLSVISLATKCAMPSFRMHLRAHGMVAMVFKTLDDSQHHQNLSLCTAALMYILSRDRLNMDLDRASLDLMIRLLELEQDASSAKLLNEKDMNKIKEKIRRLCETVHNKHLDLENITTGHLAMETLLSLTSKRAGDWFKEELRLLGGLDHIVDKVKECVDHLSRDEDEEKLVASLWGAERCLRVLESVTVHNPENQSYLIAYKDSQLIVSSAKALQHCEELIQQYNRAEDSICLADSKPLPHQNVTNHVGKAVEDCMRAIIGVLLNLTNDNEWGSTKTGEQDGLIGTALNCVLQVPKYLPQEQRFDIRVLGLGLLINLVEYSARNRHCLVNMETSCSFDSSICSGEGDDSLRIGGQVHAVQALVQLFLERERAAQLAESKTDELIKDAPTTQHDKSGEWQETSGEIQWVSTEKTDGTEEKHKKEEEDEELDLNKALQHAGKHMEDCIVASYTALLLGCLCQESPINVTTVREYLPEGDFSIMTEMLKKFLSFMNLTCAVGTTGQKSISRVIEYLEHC
inactive: [1] -0.116 | [2] 0.021 | [3] 0.138 | [4] -0.08 | [5] 0.095

UHRF1BP1L (UniProt A0JNW5)
inactive: [1] 0.024 | [2] 0.099 | [3] 0.05 | [4] -0.027 | [5] -0.018

UFD1 isoform 1 (UniProt Q92890)
inactive: [1] -0.011 | [2] 0.038 | [3] 0.033 | [4] -0.045 | [5] 0.019

USP48 (UniProt Q86UV5)
inactive: [1] 0

UGGT1 (UniProt Q9NYU2)
UniProt Q9NYU2, sequence (Q9NYU2 whole entry, looked up): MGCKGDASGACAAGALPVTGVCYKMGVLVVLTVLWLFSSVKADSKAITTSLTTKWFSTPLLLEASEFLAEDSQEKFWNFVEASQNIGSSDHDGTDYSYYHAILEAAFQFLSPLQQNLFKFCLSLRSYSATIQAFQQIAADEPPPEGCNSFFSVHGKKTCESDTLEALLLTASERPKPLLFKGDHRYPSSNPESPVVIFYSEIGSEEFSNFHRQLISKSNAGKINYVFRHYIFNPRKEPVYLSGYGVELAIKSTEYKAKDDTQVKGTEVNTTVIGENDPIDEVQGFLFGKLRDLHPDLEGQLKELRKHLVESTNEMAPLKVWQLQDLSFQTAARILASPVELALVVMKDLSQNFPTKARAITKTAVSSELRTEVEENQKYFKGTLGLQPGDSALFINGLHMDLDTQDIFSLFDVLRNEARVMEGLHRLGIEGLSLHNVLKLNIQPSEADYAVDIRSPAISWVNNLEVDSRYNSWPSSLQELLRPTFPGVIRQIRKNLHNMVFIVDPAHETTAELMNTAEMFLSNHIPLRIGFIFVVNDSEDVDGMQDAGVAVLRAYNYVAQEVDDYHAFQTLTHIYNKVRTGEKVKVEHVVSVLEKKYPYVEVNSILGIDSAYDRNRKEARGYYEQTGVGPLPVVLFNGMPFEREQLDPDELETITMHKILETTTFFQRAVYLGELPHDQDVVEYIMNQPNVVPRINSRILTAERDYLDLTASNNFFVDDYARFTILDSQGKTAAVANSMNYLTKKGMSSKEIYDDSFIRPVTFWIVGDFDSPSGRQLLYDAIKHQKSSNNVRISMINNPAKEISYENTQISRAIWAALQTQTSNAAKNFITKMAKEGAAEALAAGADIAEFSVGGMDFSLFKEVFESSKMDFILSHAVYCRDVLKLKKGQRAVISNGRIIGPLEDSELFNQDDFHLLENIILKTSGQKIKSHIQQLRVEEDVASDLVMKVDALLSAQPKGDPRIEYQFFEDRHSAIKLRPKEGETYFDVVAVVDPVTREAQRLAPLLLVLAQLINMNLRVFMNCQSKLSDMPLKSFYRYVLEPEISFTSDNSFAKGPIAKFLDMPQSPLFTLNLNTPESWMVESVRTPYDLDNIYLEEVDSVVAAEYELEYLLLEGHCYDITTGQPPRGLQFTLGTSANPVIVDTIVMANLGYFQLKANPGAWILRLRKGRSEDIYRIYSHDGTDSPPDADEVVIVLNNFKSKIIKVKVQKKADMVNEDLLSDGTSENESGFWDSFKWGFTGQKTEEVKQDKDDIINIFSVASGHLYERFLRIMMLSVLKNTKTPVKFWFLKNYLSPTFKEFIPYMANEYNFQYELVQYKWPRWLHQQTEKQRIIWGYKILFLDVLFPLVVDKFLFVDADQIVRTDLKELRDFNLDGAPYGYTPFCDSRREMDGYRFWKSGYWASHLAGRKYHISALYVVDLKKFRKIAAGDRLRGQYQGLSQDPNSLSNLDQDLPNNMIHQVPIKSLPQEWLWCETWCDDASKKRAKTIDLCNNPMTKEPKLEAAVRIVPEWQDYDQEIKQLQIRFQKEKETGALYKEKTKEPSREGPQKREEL
inactive: [1] 0.032 | [2] 0.027 | [3] -0.003 | [4] -0.007 | [5] -0.021

VPS13B (UniProt Q7Z7G8)
inactive: [1] 0 | [2] -0.008 | [3] 0.068 | [4] -0.057 | [5] 0.031

TMEM120A (UniProt Q9BXJ8)
inactive: [1] -0.126 | [2] 0.056 | [3] 0.012 | [4] -0.11 | [5] -0.049

WDR41 (UniProt Q9HAD4)
inactive: [1] -0.045 | [2] -0.08 | [3] -0.033 | [4] -0.03 | [5] 0.055

TMEM263 (UniProt Q8WUH6)
inactive: [1] -0.152 | [2] 0.047 | [3] 0.156 | [4] -0.072 | [5] -0.031

TXNRD1 (UniProt Q16881)
inactive: [1] -0.066 | [2] 0.086 | [3] 0.023 | [4] -0.031 | [5] -0.032

TMEM192 (UniProt Q8IY95)
inactive: [1] 0.02 | [2] -0.03 | [3] 0.018 | [4] -0.024 | [5] 0.032

WDR75 (UniProt Q8IWA0)
inactive: [1] -0.031 | [2] -0.24 | [3] 0.002 | [4] 0.304 | [5] -0.089

WASHC2A (UniProt Q641Q2)
inactive: [1] -0.006 | [2] -0.041 | [3] -0.017 | [4] 0.069 | [5] 0.033

TRABD (UniProt Q9H4I3)
inactive: [1] 0.005 | [2] -0.034 | [3] -0.054 | [4] 0.027 | [5] -0.054

VTI1B (UniProt Q9UEU0)
inactive: [1] 0.015 | [2] -0.002 | [3] 0.045 | [4] -0.032 | [5] 0.02

UXT isoform 2 (UniProt Q9UBK9)
inactive: [1] 0.046 | [2] 0.063 | [3] 0.065 | [4] -0.005 | [5] -0.077

UBA52 (UniProt P62987)
inactive: [1] 0.088 | [2] -0.301 | [3] -0.569 | [4] 0.265 | [5] 0.193

WDR62 isoform 4 (UniProt O43379)
inactive: [1] 0.007 | [2] 0.027 | [3] 0.031 | [4] 0.004 | [5] 0.009

TRAPPC2L (UniProt Q9UL33)
inactive: [1] -0.014 | [2] -0.044 | [3] -0.058 | [4] -0.063 | [5] 0.038

WDR47 (UniProt O94967)
UniProt O94967, sequence (O94967 whole entry, looked up): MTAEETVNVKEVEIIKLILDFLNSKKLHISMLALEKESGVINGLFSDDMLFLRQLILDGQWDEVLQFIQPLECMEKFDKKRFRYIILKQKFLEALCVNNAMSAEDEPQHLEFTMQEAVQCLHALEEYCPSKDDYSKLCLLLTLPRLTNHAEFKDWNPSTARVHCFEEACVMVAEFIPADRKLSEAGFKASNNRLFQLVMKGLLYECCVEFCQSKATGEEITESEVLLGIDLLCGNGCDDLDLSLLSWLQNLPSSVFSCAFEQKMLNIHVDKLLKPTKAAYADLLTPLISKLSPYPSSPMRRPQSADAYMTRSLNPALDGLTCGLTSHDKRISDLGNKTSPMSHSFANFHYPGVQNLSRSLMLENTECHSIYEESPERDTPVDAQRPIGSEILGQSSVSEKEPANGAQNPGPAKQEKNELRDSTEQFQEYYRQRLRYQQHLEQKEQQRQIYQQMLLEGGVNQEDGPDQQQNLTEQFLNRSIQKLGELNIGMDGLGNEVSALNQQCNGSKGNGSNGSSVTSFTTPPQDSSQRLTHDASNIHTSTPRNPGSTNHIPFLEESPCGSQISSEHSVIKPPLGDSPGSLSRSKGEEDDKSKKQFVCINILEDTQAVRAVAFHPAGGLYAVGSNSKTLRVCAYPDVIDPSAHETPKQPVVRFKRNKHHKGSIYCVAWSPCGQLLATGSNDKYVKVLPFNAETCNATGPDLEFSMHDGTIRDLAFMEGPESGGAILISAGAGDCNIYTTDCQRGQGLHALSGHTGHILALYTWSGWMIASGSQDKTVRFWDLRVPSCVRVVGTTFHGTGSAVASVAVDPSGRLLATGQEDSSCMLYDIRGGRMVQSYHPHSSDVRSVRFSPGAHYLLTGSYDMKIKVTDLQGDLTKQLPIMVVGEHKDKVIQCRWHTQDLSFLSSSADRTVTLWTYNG
inactive: [1] 0.019 | [2] 0.004 | [3] -0.042 | [4] -0.031 | [5] 0.078

USP15 (UniProt Q9Y4E8)
inactive: [1] -0.038 | [2] 0.035 | [3] 0.059 | [4] 0.008 | [5] -0.016

TNFRSF10A (UniProt O00220)
inactive: [1] 0.033 | [2] 0.006 | [3] -0.058 | [4] 0.024 | [5] 0.01

WDR43 (UniProt Q15061)
inactive: [1] 0.026 | [2] 0.027 | [3] 0.009 | [4] -0.009 | [5] 0.001

VAMP7 (UniProt P51809)
inactive: [1] 0.007 | [2] 0.044 | [3] 0.077 | [4] -0.047 | [5] 0.015

VPS35L (UniProt Q7Z3J2)
inactive: [1] -0.046 | [2] -0.13 | [3] 0.011 | [4] -0.024 | [5] 0

TMEM70 (UniProt Q9BUB7)
inactive: [1] -0.002 | [2] 0.065 | [3] 0.057 | [4] -0.05 | [5] -0.002

UBIAD1 (UniProt Q9Y5Z9)
inactive: [1] 0.012 | [2] 0.029 | [3] 0.068 | [4] -0.074 | [5] 0.093

VPS33A (UniProt Q96AX1)
inactive: [1] -0.039 | [2] 0.053 | [3] 0.147 | [4] 0.059 | [5] -0.041

UBC (UniProt P0CG48)
inactive: [1] 0.023 | [2] 0.087 | [3] 0.058 | [4] -0.019 | [5] -0.061

UBE2J1 (UniProt Q9Y385)
inactive: [1] -0.061 | [2] -0.011 | [3] 0.05 | [4] -0.039 | [5] -0.068

UBE2E3 (UniProt Q969T4)
inactive: [1] -0.076 | [2] 0.119 | [3] 0.115 | [4] -0.088 | [5] -0.023

WRB (UniProt O00258)
inactive: [1] 0.002 | [2] -0.007 | [3] -0.015 | [4] 0.005 | [5] 0.01

UTP4 (UniProt Q969X6)
inactive: [1] 0.009 | [2] 0.039 | [3] -0.044 | [4] 0.004 | [5] -0.021

TMEM106B (UniProt Q9NUM4)
inactive: [1] 0.039 | [2] -0.022 | [3] -0.008 | [4] -0.097 | [5] 0.034

WDR61 (UniProt Q9GZS3)
inactive: [1] -0.035 | [2] 0.04 | [3] 0.077 | [4] 0.032 | [5] 0.012

TNNC2 (UniProt P02585)
inactive: [1] 0.043 | [2] 0.004 | [3] 0.06 | [4] -0.624 | [5] 0.031

TUBAL3 (UniProt A6NHL2)
inactive: [1] -0.196 | [2] -0.012 | [3] 0.096 | [4] -0.051 | [5] 0.029

VARS2, A0A0G2JL52
inactive: [1] -0.006 | [2] 0.006 | [3] 0.044 | [4] -0.004 | [5] -0.015

UFM1 isoform 2 (UniProt P61960)
inactive: [1] -0.032 | [2] -0.009 | [3] 0.066 | [4] -0.069 | [5] -0.048

VWA8 (UniProt A3KMH1)
inactive: [1] -0.03 | [2] 0.023 | [3] 0.091 | [4] -0.044 | [5] -0.052

VPS51 (UniProt Q9UID3)
inactive: [1] -0.047 | [2] 0.026 | [3] 0.047 | [4] -0.048 | [5] -0.044

TRAPPC13 isoform 5 (UniProt A5PLN9)
inactive: [1] -0.055 | [2] 0.154 | [3] 0.08 | [4] -0.013 | [5] -0.017

TMEM177 (UniProt Q53S58)
UniProt Q53S58, sequence (Q53S58 whole entry, looked up): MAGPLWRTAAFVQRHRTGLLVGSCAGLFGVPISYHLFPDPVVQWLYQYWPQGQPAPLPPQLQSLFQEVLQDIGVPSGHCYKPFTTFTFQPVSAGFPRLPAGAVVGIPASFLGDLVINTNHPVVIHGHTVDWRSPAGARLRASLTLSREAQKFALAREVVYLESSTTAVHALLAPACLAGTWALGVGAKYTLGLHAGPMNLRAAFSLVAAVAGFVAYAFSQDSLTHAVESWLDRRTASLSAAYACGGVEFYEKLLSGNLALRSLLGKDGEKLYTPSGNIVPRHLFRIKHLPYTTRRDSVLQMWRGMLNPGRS
inactive: [1] 0.036 | [2] -0.01 | [3] -0.164 | [4] -0.001 | [5] -0.002

TRAM1 (UniProt Q15629)
inactive: [1] -0.167 | [2] -0.024 | [3] -0.008 | [4] 0.049 | [5] -0.018

USP25 isoform 3 (UniProt Q9UHP3)
UniProt Q9UHP3, sequence (Q9UHP3 whole entry, looked up): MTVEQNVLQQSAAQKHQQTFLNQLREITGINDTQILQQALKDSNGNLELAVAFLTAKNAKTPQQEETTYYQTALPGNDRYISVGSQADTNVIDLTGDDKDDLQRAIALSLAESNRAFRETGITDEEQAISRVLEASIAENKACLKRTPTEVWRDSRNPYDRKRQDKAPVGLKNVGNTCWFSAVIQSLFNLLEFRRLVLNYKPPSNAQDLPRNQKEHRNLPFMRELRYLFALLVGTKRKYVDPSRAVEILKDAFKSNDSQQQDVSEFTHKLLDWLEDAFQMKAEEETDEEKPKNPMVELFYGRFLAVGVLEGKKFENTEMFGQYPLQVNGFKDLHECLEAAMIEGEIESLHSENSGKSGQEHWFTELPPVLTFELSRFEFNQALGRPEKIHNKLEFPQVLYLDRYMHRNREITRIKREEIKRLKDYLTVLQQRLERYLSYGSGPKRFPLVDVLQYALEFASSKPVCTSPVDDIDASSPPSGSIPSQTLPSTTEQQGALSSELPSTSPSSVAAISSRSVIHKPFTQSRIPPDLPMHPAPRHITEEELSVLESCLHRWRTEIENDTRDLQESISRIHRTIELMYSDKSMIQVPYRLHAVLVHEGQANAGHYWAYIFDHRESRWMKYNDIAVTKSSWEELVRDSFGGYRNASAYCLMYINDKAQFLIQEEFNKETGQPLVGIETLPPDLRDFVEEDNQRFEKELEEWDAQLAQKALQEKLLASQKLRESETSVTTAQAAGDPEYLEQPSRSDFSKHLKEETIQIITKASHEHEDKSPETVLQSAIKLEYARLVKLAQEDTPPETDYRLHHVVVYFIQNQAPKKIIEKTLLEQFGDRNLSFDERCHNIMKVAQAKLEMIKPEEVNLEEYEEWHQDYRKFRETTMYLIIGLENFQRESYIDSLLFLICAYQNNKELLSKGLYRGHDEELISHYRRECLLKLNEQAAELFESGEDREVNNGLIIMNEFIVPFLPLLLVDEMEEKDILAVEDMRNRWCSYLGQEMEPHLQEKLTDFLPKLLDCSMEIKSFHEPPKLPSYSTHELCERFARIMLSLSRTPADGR
inactive: [1] -0.02 | [2] 0.024 | [3] 0.068 | [4] -0.007 | [5] -0.007

TRIP10 (UniProt Q15642)
inactive: [1] 0.016 | [2] 0.005 | [3] 0.081 | [4] 0.014 | [5] 0.037

XPNPEP3 (UniProt Q9NQH7)
inactive: [1] -0.004 | [2] 0.018 | [3] 0.07 | [4] -0.009 | [5] 0.006

WEE1 (UniProt P30291)
inactive: [1] 0.116 | [2] -0.031 | [3] -0.059 | [4] 0.132 | [5] 0.11

UTP3 (UniProt Q9NQZ2)
inactive: [1] 0.049 | [2] -0.312 | [3] -0.041 | [4] 0.042 | [5] -0.007
